The panel holds about 83,000 compounds, 20% with a hit somewhere; the sample as a whole holds those more often.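 How to read the values: 0–100, growth inhibition (40 = 60% inhibited); 0, no net growth; -100 to 0, cell death (-40 = 40% of starting cells died; -100 = all dead).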 Activity calls are given as the source filed them.
System: HT29 colon
Test: NCI-60 one-dose screen, 48 h (100 = growth as untreated, 0 = no growth, -100 = all killed)
Conditions: 10 µM
Description: Growth inhibition of the HT29 human tumor cell line is measured as a screen for anti-cancer activity. Cells are grown in 96 well plates and exposed to the test compound for 48 hours. Compounds are tested at a single concentration, which is 10^-5 M for most compounds. The reported endpoint is percent growth (GI% or GIPRCNT), where numbers from 0 - 100% represent growth inhibition, and numbers from -100% - 0 represent cell death. For example, a value of 40 represents 60% growth inhibition. A value of 0 means no net growth occurred over the course of the experiment. A value of -40 indicates 40% of cells at the beginning of the experiment died by the end of the experiment. A value of -100 means all cells are dead at the end of the experiment.
NCI-60 Human Tumor Cell Lines Screen was performed using the standard one-dose NCI protocol, which is described in more detail at https://dtp.cancer.gov/discovery_development/nci-60/default.htm.
Compounds with GIPRCNT values below 10 were considered active. Activity score was based on GIPRCNT using the following formula: […]
Score is 0 for GIPRCNT values of 100 or above, 50 for GIPRCNT values of 0, and 100 for GIPRCNT values of -100.

| SMILES | growth |
| --- | --- |
| COc1ccc(-c2nc(-c3ccccc3)c(-c3ccccc3)n2-c2ccc(S(=O)(=O)Nc3ncccn3)cc2)cc1OC | 96.2% (inactive) |
| COc1ccc(-c2nc(S(=O)(=O)c3ccc(C)cc3)c(S(C)(=O)=O)o2)cc1 | -74.8% (active) |
| CC(C)c1ccc(C(=O)Nc2sc3c(c2C(N)=O)CCC(=O)C3=O)cc1 | 110% (inactive) |
| O=C(NCCCCCCCCCC[P+](c1ccccc1)(c1ccccc1)c1ccccc1)c1ccc(-n2nc(-c3ccccc3O)nc2-c2ccccc2O)cc1 | -72.9% (active) |
| COc1ccc(CCN2C(=O)/C(=C/c3csc(C#N)n3)SC2=S)cc1OC | -48.4% (active) |
| COc1cc(/C=C/C(=O)c2ccc(C(F)(F)F)cc2)ccc1Oc1nc(Nc2ccc(F)cc2)nc(N(C)C)n1 | 74.1% (inactive) |
| Cc1noc2c(Cc3ccccc3)nn(CC(=O)N/N=C/c3ccc(F)cc3)c(=O)c12 | 94.8% (inactive) |
| Nc1nnc(-c2c[nH]c3ccc(F)cc23)c(-c2c[nH]c3ncccc23)n1 | 59.5% (inactive) |
| CC1(c2ccccc2)NC(=O)N(CC(=O)Nc2ccc(C(=O)/C=C/c3ccc(Cl)cc3)cc2)C1=O (stereo not given) | -46.9% (active) |
| Cn1cc(-c2cc(N)n3nc(-c4c[nH]c5ccc(Br)cc45)cc3n2)c2cccnc21 | -81.7% (active) |
| N#Cc1ccc(-c2nn(-c3ccc(C(=O)O)cc3)cc2CNc2ccc(Cl)cc2)cc1 | 100% (inactive) |
| CC1=N/C(=C\c2ccc(N(C)C)cc2)C(=O)N1CCc1ccc(S(N)(=O)=O)cc1 | 105% (inactive) |
| CC(C)C1=C[C@@]23CC[C@@H]4[C@](C)(CCC[C@]4(C)C(=O)NCc4ccccc4)[C@H]2C[C@@H]1[C@H]1C(=O)OC(=O)[C@H]13 | 18.8% (inactive) |
| COc1ccc(-c2c(N)c(=O)n(C)c3ccccc23)cc1 | 59.9% (inactive) |
| O=C1Nc2ccc(F)cc2/C1=C/c1cccc(OCc2ccccn2)c1 | 26.2% (inactive) |
| COc1ccc(C2NC(=S)NC(C)=C2C(=O)OC(C)C)cc1OC (stereo not given) | 115% (inactive) |
| COc1ccc2ncc(C#Cc3cncc(C(=O)Nc4ccc(CN5CCN(C)CC5)c(C(F)(F)F)c4)c3)n2n1 | -51.8% (active) |
| COc1cccc(/C=C2\N=C(C)N(CCc3ccc(S(N)(=O)=O)cc3)C2=O)c1 | 108% (inactive) |
| CCN1CCN(c2ccc(NC(=O)Nc3ccc(-c4cc(C(=O)NC)c5ncccc5n4)cc3)cc2C(F)(F)F)CC1 | -100% (active) |
| O=c1oc2ccc(-c3ccc(F)cc3F)cc2c(=O)n1-c1ccc(F)c(Cl)c1 | 23.1% (inactive) |

| SMILES | growth |
| --- | --- |
| COc1cc(C2CC(c3ccccc3)=Nc3c(N)nc(N)nc3N2)ccc1Oc1nc(Nc2ccc(F)cc2)nc(N(C)C)n1 (stereo not given) | 24.7% (inactive) |
| CC(C)(C)Nc1nc2cc(Cl)c(Cl)cc2nc1S(C)(=O)=O | 47.4% (inactive) |
| N#Cc1c(-c2ccc(Cl)cc2)cc(-c2ccccc2)nc1OCc1ccccc1 | 65% (inactive) |
| COc1ccc(C(=O)CSc2nnc(-c3c[nH]c4ccccc34)n2-c2ccccc2)cc1 | 83.1% (inactive) |
| COc1cc2c(c(OC)c1OC)C(=O)CC(c1cccc(NC(=O)c3cccc(N)c3)c1)O2 (stereo not given) | 94.7% (inactive) |
| COc1cnc2c(c1)C(=O)c1c-2n(CCCNC(C)C)c(=O)c2cc(OC)c(OC)cc12 | 10.5% (inactive) |
| O=c1[nH]c2ccccc2cc1CSc1ccc(Nc2nccc(-c3ccc4c(c3)OCO4)n2)cc1 | 74.3% (inactive) |
| CCCn1c(=O)c2[nH]c(-c3ccc(OCc4nc5ccc(F)cc5[nH]4)cc3)nc2n(CCC)c1=O | 26.7% (inactive) |
| COc1ccc2c(c1)N=C(C(=O)O)/C2=C/c1sc(Nc2ccc(O)cc2)nc1O | 95.9% (inactive) |
| Nc1nnc(-c2c[nH]c3ncccc23)c(-c2c[nH]c3ccc(Br)cc23)n1 | 45.1% (inactive) |
| O=C(NO)c1ccc(Cn2ccc3c(Nc4ccccc4)ncnc32)cc1 | 8.25% (active) |
| O=C1NC(=NC2CCCCCC2)N/C1=C\c1ccc2ncoc2c1 | 56.1% (inactive) |
| O=C(O)CCCCCCCCCCN1C(=O)/C(=C/c2cnc(-c3ccc(Cl)cc3)s2)SC1=S | 96.3% (inactive) |
| O=c1cc(-c2ccccc2)oc2cc(OCCCCNCc3ccccc3)cc(O)c12 | -55.4% (active) |
| Cc1cc(C(F)(F)F)ccc1C(=O)Nc1sc2c(c1C#N)CCC(=O)C2 | -27.8% (active) |
| CCCCCCCCCCCCCCCCCCCC(=O)NCCc1c[nH]c2ccc(O)cc12 | 121% (inactive) |
| CN(CCO)c1oc(-c2ccccc2)nc1[P+](c1ccccc1)(c1ccccc1)c1ccccc1 | 7.78% (active) |
| N#Cc1c(NC(=O)c2ccc(C(O)(C(F)(F)F)C(F)(F)F)cc2)sc2c1CCC(=O)C2 | -34.5% (active) |
| CO[C@H]1CSS[C@@H]1Cn1nc(-c2ccc(Oc3ccccc3)cc2)c2c(N)ncnc21 | 17.2% (inactive) |
| O=C(Nc1ccc(Cl)c(C(F)(F)F)c1)c1cncc(C#Cc2cnc3ccc(N4CCOCC4)nn23)c1 | 8.82% (active) |

From PubChem BioAssay (NCI)
